# In PubChem BioAssay (Tox21):
# Inconclusive results are not listed. Activity calls are given as the source filed them. The call rests on the fitted dose curve.
# Assay: qHTS assay to identify small molecule antagonists of the sonic hedgehog signaling (Shh) pathway (AID 1259369); further: nearly all actives have a fitted effect of over 45% in size
# Settings: NIH/3T3 Gli1-Luc reporter, Shh antagonist, luminescence 24 h; series mostly up to 92.4 µM; activity change, negative = inhibition: at the top concentration
# Method in brief: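 NIH/3T3 stable Gli1-Luc clone, 2,000 cells/well, 4hr settle; cpd + conditioned medium 24hr; Luc reagent 30min RT; luminescence.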
# On the % scale 0 is the no-effect control and ±100 the full control effect; potency means the concentration at half of the fitted maximal effect.
SMILES,"activity change, negative = inhibition",Potency
CC(C(=O)O)c1ccc2c(c1)Cc1cccnc1O2 (stereo not drawn),28.7% [at 42.5 µM] (inactive),–
Cc1cc(SC2=C(O)C[C@@](CCc3ccc(N)cc3)(C(C)C)OC2=O)c(C(C)(C)C)cc1CO,2.38% (inactive),–
Oc1ccc(CCNCCCCCCNCCc2ccccc2)cc1O,–,9.44 µM (active)
CCN(CCCCOC(=O)c1ccc(OC)c(OC)c1)C(C)Cc1ccc(OC)cc1 (stereo not drawn),8.77% [at 42.5 µM] (inactive),–
CC(C)CCCCCCCOC(=O)c1ccc(C(=O)OCCCCCCCC(C)C)c(C(=O)OCCCCCCCC(C)C)c1,–,4.78 µM (active)
Cc1ccc(NC(=O)c2ccc(CN3CCN(C)CC3)cc2)cc1Nc1nccc(-c2cccnc2)n1,–,2.66 µM (active)
O=S(=O)(O)c1cc(Cl)c(Cl)cc1Cl,-19.9% (inactive),–
Cc1nc(C)c(C)nc1C,2.91% (inactive),–
O=C(N[C@@H](Cc1ccccc1)[C@@H](O)C(=O)N1C[C@@H](O)[C@@H](O)C1)c1cc2cc(Cl)ccc2[nH]1,-15.9% (inactive),–
CC(C)(C)c1ccc(CCC=O)cc1,-4.69% (inactive),–
CCOC(=O)CC(O)(CC(=O)OCC)C(=O)OCC,–,68.6 µM (active)
CCCC(=O)OCCC(C)C,0% (inactive),–
CC1=C(C)C(=O)C(CCCCC#CCCCC#CCO)=C(C)C1=O,-21.3% [at 42.5 µM] (inactive),–
C[C@H](CN1CCCC1)C(=O)c1ccc(C(F)(F)F)cc1,17.4% [at 42.5 µM] (inactive),–
C=CC(C)CCC=C(C)C (stereo not drawn),-0.688% (inactive),–
O=C(c1ccc(Cl)cc1)c1ccc(Cl)cc1,0% (inactive),–
CCC(=O)O[C@]1(C(=O)COC)[C@@H](C)C[C@H]2[C@@H]3CCC4=CC(=O)C=C[C@]4(C)C3(F)[C@@H](O)C[C@@]21C (stereo partly drawn),-3.98% [at 42.5 µM] (inactive),–
COC(=O)C(C)(C)C,21.6% (inactive),–
C=C[Si](OCC)(OCC)OCC,12.6% (inactive),–
C=CC(O)CCCCC (stereo not drawn),5.67% (inactive),–
O=C1c2ccccc2C(=O)C1c1ccc2ccccc2n1,-36.5% [at 42.5 µM] (inactive),–
CCCCCCCCCCCCSCCOCCO,-23.8% [at 42.5 µM] (inactive),–
CC(C)=CCC/C(C)=C/C=N/O,-11% (inactive),–
Cc1c(N=C=O)cccc1N=C=O,-36.3% (inactive),–
O=C(O)c1ccccc1-n1cc(C(=O)O)c(=O)c2cc(Nc3c(F)cc(F)cc3Cl)c(Cl)cc21,1.37% (inactive),–
CCCN(C1CCN(C(=O)C2CCNCC2)CC1)[C@@H]1CCc2ccc(OC)cc2C1,–,4.33 µM (active)
Clc1cc(Cl)c2c(c1)N=C1CCCCCN1C2,-0.972% [at 42.5 µM] (inactive),–
C=C[Si]1(C)O[Si](C)(C=C)O[Si](C)(C=C)O[Si](C)(C=C)O1 (stereo not drawn),–,30.6 µM (active)
